Test results taken from PubChem BioAssay (EPA / NIEHS).
Activity calls are given as the source filed them. How the source made its calls: active means hit-call score of the fitted dose curve at least 0.9, where 1 is the maximum; inactive means score below 0.9.

How the values were obtained:
[1] = BSK_KF3CT_SRB: Viability Assessment in the BioMAP Diversity Plus: KF3CT Assay (AID 2283069); settings: primary human keratinocytes with fibroblasts
Summary of the method: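 Overt cytotoxicity is assessed as total protein by sulforhodamine B staining in parallel human skin co-cultures at 24 h after dosing. DMSO serves as negative control and baseline.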

[2] = read-out: Interleukin-1 alpha (IL1a), IL1A (gene 3552); assay: BSK_KF3CT_IL1a: BioMAP Diversity Plus: KF3CT Assay for Interleukin-1 alpha (IL1a) Biomarker Activity (AID 2283070); settings: primary human keratinocytes with fibroblasts; actives raise or lower the signal
Summary of the method: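 Readout is IL-1a level by ELISA, compared bidirectionally with DMSO as baseline. Cells: human keratinocytes co-cultured with foreskin fibroblasts, harvested 24 h post-dose.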

[3] = read-out: TIMP metallopeptidase inhibitor 2 (TIMP2), TIMP2 (gene 7077); assay: BSK_KF3CT_TIMP2: BioMAP Diversity Plus: KF3CT Assay for TIMP metallopeptidase inhibitor 2 (TIMP2) Biomarker Activity (AID 2283071); settings: primary human keratinocytes with fibroblasts; actives raise or lower the signal
Summary of the method: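 Measurements come from ELISA detection of TIMP-2 at 24 hours in a dosed human keratinocyte and foreskin fibroblast co-culture. DMSO serves as negative control and baseline.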

[4] = read-out: Transforming growth factor beta 1 (TGFb1), TGFB1 (gene 7040); assay: BSK_KF3CT_TGFb1: BioMAP Diversity Plus: KF3CT Assay for Transforming growth factor beta 1 (TGFb1) Biomarker Activity (AID 2283072); settings: primary human keratinocytes with fibroblasts; actives raise or lower the signal
Summary of the method: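 TGF-b1 ELISA on a 24 h dosed co-culture of human keratinocytes and foreskin fibroblasts; cytotoxicity tracked in parallel cultures by SRB staining.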

[5] = read-out: C-C motif chemokine 2 (Homo sapiens) (UniProt P13500); assay: BSK_KF3CT_MCP1: BioMAP Diversity Plus: KF3CT Assay for Monocyte Chemoattractant Protein 1 (MCP1/CCL2) Biomarker Activity (AID 2283073); settings: primary human keratinocytes with fibroblasts; actives raise or lower the signal
Summary of the method: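 ELISA read-out of MCP-1, 24 h post-dose, in primary human skin keratinocytes co-cultured with fibroblasts. Parallel SRB staining monitors cytotoxicity; changes fitted both directions relative to DMSO.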

[6] = read-out: Matrix Metallopeptidase 9 (MMP9), MMP9 (gene 4318); assay: BSK_KF3CT_MMP9: BioMAP Diversity Plus: KF3CT Assay for Matrix Metallopeptidase 9 (MMP9) Biomarker Activity (AID 2283074); settings: primary human keratinocytes with fibroblasts; actives raise or lower the signal
Summary of the method: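 Values come from bidirectional fitting relative to DMSO of MMP-9 levels, which were measured by ELISA. Measurements were taken 24 h after chemical dosing of a keratinocyte and foreskin fibroblast co-culture.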

CD40, CD40 (gene 958) [7] = assay: BSK_LPS_CD40: BioMAP Diversity Plus: LPS Assay for CD40 Biomarker Activity (AID 2283076); settings: primary human HUVEC with PBMC; actives raise or lower the signal
Summary of the method: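 In the LPS system of human endothelial cells with peripheral blood mononuclear cells, CD40 levels were read by ELISA 24 h post-treatment. Signal changes in either direction were fitted against the DMSO baseline, with parallel SRB protein staining.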

[8] = read-out: E-selectin (Homo sapiens) (UniProt P16581); assay: BSK_LPS_Eselectin: BioMAP Diversity Plus: LPS Assay for Eselectin Biomarker Activity (AID 2283077); settings: primary human HUVEC with PBMC; actives raise or lower the signal
Summary of the method: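 E-selectin ELISA on LPS-stimulated endothelial cell/PBMC co-cultures, read 24 h post-treatment; gains and losses fitted against DMSO. Parallel SRB staining (0.1% SRB after 10% TCA fixation, 560 nm) flags overt cytotoxicity.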

[9] = read-out: Interleukin-8 (IL8), CXCL8 (gene 3576); assay: BSK_LPS_IL8: BioMAP Diversity Plus: LPS Assay for Interleukin-8 (IL8) Biomarker Activity (AID 2283078); settings: primary human HUVEC with PBMC; actives raise or lower the signal
Summary of the method: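 ELISA read-out of IL-8 after 24 h chemical treatment of LPS-activated endothelial/PBMC human primary co-cultures. Changes either up or down relative to DMSO; overt cytotoxicity checked by sulforhodamine B staining in parallel wells.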

[10] = BSK_LPS_SRB: Viability Assessment in the BioMAP Diversity Plus: LPS Assay (AID 2283079); settings: primary human HUVEC with PBMC;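 further: total protein by sulforhodamine B absorbance as a cytotoxicity measure; measured one day after compound addition; fitted in both directions against DMSO so loss or gain of signal counts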
Summary of the method: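 SRB viability endpoint: cells fixed with 10% TCA, stained with 0.1% SRB, read at 560 nm, 24 h post-dose. HUVEC/PBMC co-culture; signal change in either direction scored relative to DMSO.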

[11] = read-out: Interleukin-1 alpha (IL1a), IL1A (gene 3552); assay: BSK_LPS_IL1a: BioMAP Diversity Plus: LPS Assay for Interleukin-1 alpha (IL1a) Biomarker Activity (AID 2283080); settings: primary human HUVEC with PBMC; actives raise or lower the signal
Summary of the method: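 Readout is IL-1a level by ELISA, 24 h post-dose, fitted as gain or loss relative to DMSO. System: LPS-activated human primary co-culture of vascular endothelium and peripheral blood mononuclear cells, with parallel SRB total-protein cytotoxicity.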

[12] = read-out: Monocyte Chemoattractant Protein-1 (MCP1), CCL2 (gene 6347); assay: BSK_LPS_MCP1: BioMAP Diversity Plus: LPS Assay for Monocyte Chemoattractant Protein-1 (MCP1) Biomarker Activity (AID 2283081); settings: primary human HUVEC with PBMC; actives raise or lower the signal;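 on AC50: secreted MCP-1 protein quantified by ELISA in culture supernatant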
Summary of the method: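 Secreted MCP-1 read by ELISA at 24 h post-dosing in an LPS-activated co-culture of endothelial cells with peripheral blood mononuclear cells. Fits run in both directions, DMSO as baseline; parallel SRB staining tracks overt cytotoxicity.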

[13] = BSK_LPS_PGE2: BioMAP Diversity Plus: LPS Assay for Prostaglandin E2 (PGE2) Biomarker Activity (AID 2283082); settings: primary human HUVEC with PBMC; actives raise or lower the signal
Summary of the method: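 Primary human endothelial cells and blood mononuclear cells, co-cultured with LPS, receive test chemical; PGE2 ELISA follows at 24 h, with SRB-stained parallel cultures flagging cytotoxicity.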

[14] = read-out: Macrophage colony-stimulating factor (MCSF), CSF1 (gene 1435); assay: BSK_LPS_MCSF: BioMAP Diversity Plus: LPS Assay for Macrophage colony-stimulating factor (MCSF) Biomarker Activity (AID 2283083); settings: primary human HUVEC with PBMC; actives raise or lower the signal
Summary of the method: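 Bidirectional fitting against DMSO was applied to M-CSF levels read by ELISA at 24 h post-dose. The system pairs human umbilical vein endothelium with peripheral blood mononuclear cells; parallel SRB staining tracked cytotoxicity.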

[15] = read-out: Tissue Factor, F3 (gene 2152); assay: BSK_LPS_TissueFactor: BioMAP Diversity Plus: LPS Assay for Tissue Factor Biomarker Activity (AID 2283084); settings: primary human HUVEC with PBMC; actives raise or lower the signal
Summary of the method: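 Compound was added to an endothelial cell/PBMC co-culture, and after 24 h tissue factor (CD142) was read by ELISA. Gain or loss of signal was fitted against a DMSO baseline, and parallel SRB staining (560 nm) tracked overt cytotoxicity.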

[16] = read-out: Tumor necrosis factor (Homo sapiens) (UniProt P01375); assay: BSK_LPS_TNFa: BioMAP Diversity Plus: LPS Assay for Tumour Necrosis Factor alpha (TNFa) Biomarker Activity (AID 2283085); settings: primary human HUVEC with PBMC; actives raise or lower the signal
Summary of the method: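 ELISA-based TNFa endpoint in a human endothelial–PBMC co-culture sampled 24 h post-exposure. Curves were fitted in both directions using DMSO as baseline of activity.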

[17] = read-out: Vascular cell adhesion molecule 1 (VCAM1), VCAM1 (gene 7412); assay: BSK_LPS_VCAM1: BioMAP Diversity Plus: LPS Assay for Vascular cell adhesion molecule 1 (VCAM1) Biomarker Activity (AID 2283086); settings: primary human HUVEC with PBMC; actives raise or lower the signal
Summary of the method: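 Measured by ELISA: VCAM-1 in LPS-activated HUVEC/PBMC co-cultures 24 h after treatment. Values reflect bidirectional fitting with DMSO as baseline.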

CD38, CD38 (gene 952) = assay: BSK_SAg_CD38: BioMAP Diversity Plus: SAg Assay for CD38 Biomarker Activity (AID 2283087); settings: primary human HUVEC with PBMC; actives raise or lower the signal
Summary of the method: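 Measures CD38 on a human endothelial/PBMC co-culture driven by SEB and TSST-1, 24 h after compound exposure, using ELISA with fluorescence detection; DMSO defines baseline for bidirectional curve fitting.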

CD40, CD40 (gene 958) [18] = assay: BSK_SAg_CD40: BioMAP Diversity Plus: SAg Assay for CD40 Biomarker Activity (AID 2283088); settings: primary human HUVEC with PBMC; actives raise or lower the signal
Summary of the method: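 CD40 is measured by fluorescence ELISA in an endothelial/PBMC primary human co-culture at 24 h post-dose. Fitting is bidirectional, DMSO baseline. Parallel SRB staining (560 nm) flags cytotoxicity.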

[19] = read-out: urokinase plasminogen activator (uPA), PLAU (gene 5328); assay: BSK_KF3CT_uPA: BioMAP Diversity Plus: KF3CT Assay for urokinase plasminogen activator (uPA) Biomarker Activity (AID 2283075); settings: primary human keratinocytes with fibroblasts; actives raise or lower the signal
Summary of the method: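 Values derive from bidirectional fitting against DMSO controls. Keratinocyte/foreskin fibroblast co-cultures received chemical; 24 h later uPA was detected by ELISA, with SRB total-protein staining in parallel wells for overt cytotoxicity.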

Measured: AC50

Tumor necrosis factor (Homo sapiens), sequence (P01375 whole entry, looked up): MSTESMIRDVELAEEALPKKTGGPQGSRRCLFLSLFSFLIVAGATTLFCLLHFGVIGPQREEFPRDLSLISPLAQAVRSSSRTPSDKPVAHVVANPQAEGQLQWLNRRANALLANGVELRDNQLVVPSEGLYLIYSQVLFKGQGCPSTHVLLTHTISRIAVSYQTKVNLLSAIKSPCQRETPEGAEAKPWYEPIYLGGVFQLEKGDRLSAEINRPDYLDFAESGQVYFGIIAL
E-selectin (Homo sapiens), sequence (P16581 whole entry, looked up): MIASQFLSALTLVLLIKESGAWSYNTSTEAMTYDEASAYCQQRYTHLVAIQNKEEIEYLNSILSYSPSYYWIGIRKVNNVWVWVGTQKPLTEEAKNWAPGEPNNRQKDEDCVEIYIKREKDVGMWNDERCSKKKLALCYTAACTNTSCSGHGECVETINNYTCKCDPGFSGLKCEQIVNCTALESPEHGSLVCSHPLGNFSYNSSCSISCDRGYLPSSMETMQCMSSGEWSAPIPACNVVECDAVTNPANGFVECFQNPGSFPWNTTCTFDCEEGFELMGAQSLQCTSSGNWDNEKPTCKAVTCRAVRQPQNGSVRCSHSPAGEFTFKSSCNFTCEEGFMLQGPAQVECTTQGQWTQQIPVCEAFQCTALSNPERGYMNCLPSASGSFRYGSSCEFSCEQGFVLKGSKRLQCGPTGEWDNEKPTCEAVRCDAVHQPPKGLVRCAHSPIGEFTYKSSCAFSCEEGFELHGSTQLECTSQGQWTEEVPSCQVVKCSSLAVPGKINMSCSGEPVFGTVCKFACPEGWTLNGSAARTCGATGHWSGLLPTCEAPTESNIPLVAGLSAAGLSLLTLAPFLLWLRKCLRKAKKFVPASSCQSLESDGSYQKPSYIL

[N-]=[N+]=[N-]
inactive: [1] | [2] | [3] | [4] | [5] | [6] | CD40, CD40 (gene 958) [7] | [8] | [9] | [10] | [11] | [12] | [13] | [14] | [15] | [16] | [17] | CD38, CD38 (gene 952) | CD40, CD40 (gene 958) [18]

c1nc[nH]n1
inactive: [1] | [2] | [3] | [4] | [5] | [6] | [19] | CD40, CD40 (gene 958) [7] | [8] | [9] | [10] | [11] | [12] | [13] | [14] | [15] | [16] | [17] | CD38, CD38 (gene 952) | CD40, CD40 (gene 958) [18]

CCOP(=S)(OCC)SCSCC
inactive: [1] | [2] | [3] | [4] | [5] | [6] | [19] | CD40, CD40 (gene 958) [7] | [8] | [9] | [10] | [11] | [12] | [13] | [14] | [15] | [16] | [17] | CD38, CD38 (gene 952) | CD40, CD40 (gene 958) [18]

CCC(C)(C)c1ccc(O)cc1
inactive: [1] | [2] | [3] | [4] | [5] | [6] | [19] | CD40, CD40 (gene 958) [7] | [8] | [9] | [10] | [11] | [12] | [13] | [14] | [15] | [16] | [17] | CD38, CD38 (gene 952) | CD40, CD40 (gene 958) [18]

O=C(O)C(Cl)Cl
inactive: [1] | [2] | [3] | [4] | [5] | [19] | CD40, CD40 (gene 958) [7] | [8] | [9] | [10] | [11] | [12] | [13] | [14] | [15] | [16] | [17] | CD38, CD38 (gene 952) | CD40, CD40 (gene 958) [18]

CC(C)(C)c1ccccc1OP(=O)(Oc1ccccc1)Oc1ccccc1
active: [2] 20 µM | [3] 20 µM | CD40, CD40 (gene 958) [7] 25.3 µM | [8] 20 µM | [9] 20 µM | [10] 20 µM | [11] 27.3 µM | [12] 20 µM | [14] 20 µM | [17] 20 µM | CD38, CD38 (gene 952) 30.7 µM | CD40, CD40 (gene 958) [18] 28.3 µM
inactive: [1] | [4] | [5] | [19] | [13] | [15] | [16]
